In the supplement of paper PMC8728848:
The entries come from a sample that favours the strongest signals as a whole.

How the values were obtained:
Experiment in all cases: glycan array binding signal (z-score within array); higher = stronger binding
Conditions in all cases: glycan notation: IUPAC condensed, linker removed
[1] = target: Fuc(a1-2)Gal(b1-3)GlcNAc(b1-3)[Fuc(a1-3)[Gal(b1-4)]GlcNAc(b1-6)]Gal(b1-4)Glc
Method in brief: (§1)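 Glycan array data were curated from 3228 arrays in the Consortium for Functional Glycomics database and kept only where the protein sequence was available. Glycan names were converted to IUPAC-condensed notation, and columns mapping to the same glycan were averaged. The binding signal is a within-array Z-score, averaged across arrays of the same protein sequence at different concentrations or buffers and across linkers. Negative Z-scores can be read as non-binding.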

[2] = target: Fuc(a1-2)Gal(b1-3)GlcNAc(b1-3)[Neu5Ac(a2-6)Gal(b1-4)GlcNAc(b1-6)]Gal(b1-4)Glc
Method in brief: as §1

[3] = target: Fuc(a1-2)Gal(b1-4)[Fuc(a1-3)]GlcNAc(b1-3)GalNAc
Method in brief: as §1

[4] = target: Fuc(a1-2)[Gal(a1-3)]Gal(b1-3)GlcNAc(b1-2)Man(a1-3)[Fuc(a1-2)[Gal(a1-3)]Gal(b1-3)GlcNAc(b1-2)Man(a1-6)]Man(b1-4)GlcNAc(b1-4)[Fuc(a1-6)]GlcNAc
Method in brief: as §1

[5] = target: Fuc(a1-2)[GalNAc(a1-3)]Gal(b1-4)[Fuc(a1-3)]GlcNAc(b1-3)GalNAc
Method in brief: as §1

[6] = target: Fuc(a1-2)[GalNAc(a1-4)]Gal(b1-4)GlcNAc
Method in brief: as §1

[7] = target: Fuc(a1-3)[Gal(b1-4)]GlcNAc(b1-2)Man(a1-3)[Fuc(a1-3)[Gal(b1-4)]GlcNAc(b1-2)Man(a1-6)]Man(b1-4)GlcNAc(b1-4)[Fuc(a1-6)]GlcNAc
Method in brief: as §1

[8] = target: Fuc(a1-3)[Gal(b1-4)]GlcNAc(b1-6)GalNAc
Method in brief: as §1

[9] = target: Gal(a1-3)Fuc(a1-2)Gal(b1-4)GlcNAc(b1-3)[Gal(a1-3)Fuc(a1-2)Gal(b1-4)GlcNAc(b1-6)]GalNAc
Method in brief: as §1

[10] = target: Gal(a1-3)Gal(b1-4)[Fuc(a1-3)]GlcNAc
Method in brief: as §1

Gal(a1-3)GalNAc = target: Gal(a1-3)GalNAc
Method in brief: as §1

[11] = target: Gal(b1-4)GlcNAc(b1-2)Man(a1-3)[Gal(b1-4)GlcNAc(b1-2)Man(a1-6)]Man(b1-4)GlcNAc(b1-4)[Fuc(a1-6)]GlcNAc
Method in brief: as §1

[12] = target: Gal(b1-4)GlcNAc(b1-2)[Gal(b1-4)GlcNAc(b1-6)]Man(a1-6)[Gal(b1-4)GlcNAc(b1-2)Man(a1-3)]Man(b1-4)GlcNAc(b1-4)GlcNAc
Method in brief: as §1

[13] = target: Gal(b1-4)GlcNAc(b1-3)Gal(b1-4)GlcNAc
Method in brief: as §1

Gal(b1-6)Gal = target: Gal(b1-6)Gal
Method in brief: as §1

[14] = target: Gal3S(b1-4)[Fuc(a1-3)]Glc6S
Method in brief: as §1

Gal4S(b1-4)GlcNAc = target: Gal4S(b1-4)GlcNAc
Method in brief: as §1

Gal6S(b1-4)Glc = target: Gal6S(b1-4)Glc
Method in brief: as §1

Gal6S(b1-4)GlcNAc = target: Gal6S(b1-4)GlcNAc
Method in brief: as §1

Glc(a1-4)Glc = target: Glc(a1-4)Glc
Method in brief: as §1

[15] = target: GlcNAc(a1-4)Gal(b1-3)GlcNAc
Method in brief: as §1

[16] = target: GlcNAc(a1-4)Gal(b1-4)GlcNAc(b1-3)Gal(b1-4)GlcNAc
Method in brief: as §1

[17] = target: GlcNAc(a1-4)Gal(b1-4)GlcNAc(b1-3)Gal(b1-4)[Fuc(a1-3)]GlcNAc(b1-3)Gal(b1-4)[Fuc(a1-3)]GlcNAc
Method in brief: as §1

[18] = target: GlcNAc(b1-3)[GlcNAc(b1-6)]GalNAc
Method in brief: as §1

Kdn(a2-3)Gal(b1-3)GlcNAc = target: Kdn(a2-3)Gal(b1-3)GlcNAc
Method in brief: as §1

[19] = target: Man(a1-2)Man(a1-3)[Man(a1-2)Man(a1-6)]Man(a1-6)[Man(a1-2)Man(a1-2)Man(a1-3)]Man
Method in brief: as §1

[20] = target: Man(a1-2)Man(a1-3)[Man(a1-2)Man(a1-6)]Man(a1-6)[Man(a1-2)Man(a1-2)Man(a1-3)]Man(b1-4)GlcNAc(b1-4)GlcNAc
Method in brief: as §1

[21] = target: Man(a1-2)Man(a1-6)[Man(a1-3)]Man(a1-6)[Man(a1-2)Man(a1-2)Man(a1-3)]Man(b1-4)GlcNAc(b1-4)GlcNAc
Method in brief: as §1

[22] = target: Neu5Ac(a2-3)Gal(b1-3)GlcNAc(b1-3)GalNAc
Method in brief: as §1

[23] = target: Neu5Ac(a2-3)Gal(b1-4)[Fuc(a1-3)]GlcNAc(b1-3)GalNAc
Method in brief: as §1

[24] = target: Neu5Ac(a2-3)Gal6S(b1-4)[Fuc(a1-3)]GlcNAc
Method in brief: as §1

[25] = target: Neu5Ac(a2-6)Gal(b1-4)GlcNAc(b1-2)Man(a1-3)[Neu5Ac(a2-6)Gal(b1-4)GlcNAc(b1-2)Man(a1-6)]Man(b1-4)GlcNAc(b1-4)GlcNAc
Method in brief: as §1

[26] = target: Neu5Ac(a2-6)Gal(b1-4)GlcNAc(b1-2)Man(a1-6)Man(b1-4)GlcNAc(b1-4)GlcNAc
Method in brief: as §1

[27] = target: Neu5Ac(a2-6)GlcNAc(b1-4)GlcNAc
Method in brief: as §1

[28] = target: Neu5Ac(a2-6)GlcNAc(b1-4)GlcNAc(b1-4)GlcNAc
Method in brief: as §1

[29] = target: Neu5Ac9Ac(a2-3)Gal(b1-4)GlcNAc
Method in brief: as §1

B1: NanI (Corynebacterium diphtheriae), C6JSW7 (protein)
chain: MTNTLESNPMTTTTGALTITFATTCDGPLAHIPHHLDLNIIHGRIQGTTAHRRIDAEDPDGLDDGLPHHLCLSVDTTGTHLFIDGYEAFSTTQTEWFDTSELTLNPHGDLTIIDHQILNHAPTPRQARNLAPAAEPLVWFAGSHLSTRDTQRISHLTHGSLRLLMKTRGTGQGGVAFQAHTINGDLTLEIIDGTLIFSVRCHDEDYVRITAPGRWDDGQIYDVVIVCGRGATDIYVDGQQLIHSPGAAFFNDLSGELSVHIGTAASGVRLFGEVQSGMIYPHVFNHHQVQRLATVEPIATQALFDCLLDGAQSYRIPSLITTDSGVIIAGADKRVSIANDAPNDIDFVLRRSVDGGRTWQPPRTILQLPDTACVTDSVLLQDHTTGRIFAFLDQFPAGIGQPNAAFGTGFDADGNRIGHFADGSTCTMPREVDQLEASFFSDPHTAPPGIVFQHPSCHLWMLTSDDDGLTWSTPRDLTPDVKEEWMRFCGTSPGNGIQLQRDTHAGRLLIPMYYTKGDQFFAAALYSDDHGDTWHRGESPDLEMYESTLVEASDGSVLLWARNQHPSGAVAHARSTDGGHSWSQVTFNPNVPEIFSQPNALRVTNPDGIIFANASQLLPFRGRGVLRMSTNDGASWQHNRVFNPRHYVYQCMTQLPDGSIGLLWEREMQGLFFSIIPMTWIMQGYAL
glycan array binding signal (z-score) [1]: 0.007 | glycan array binding signal (z-score) [2]: 0.292 | glycan array binding signal (z-score) [3]: 6.81 | glycan array binding signal (z-score) [4]: 0.442 | glycan array binding signal (z-score) [5]: 3.26 | glycan array binding signal (z-score) [6]: -0.77 | glycan array binding signal (z-score) [7]: 4.32 | glycan array binding signal (z-score) [8]: 3.36 | glycan array binding signal (z-score) [9]: 0.813 | glycan array binding signal (z-score) [10]: -1.04 | glycan array binding signal (z-score) (Gal(a1-3)GalNAc): -0.16 | glycan array binding signal (z-score) [11]: 0.309 | glycan array binding signal (z-score) [12]: 8.52 | glycan array binding signal (z-score) [13]: -0.586 | glycan array binding signal (z-score) (Gal(b1-6)Gal): 0.892 | glycan array binding signal (z-score) [14]: -0.197 | glycan array binding signal (z-score) (Gal4S(b1-4)GlcNAc): -0.503 | glycan array binding signal (z-score) (Gal6S(b1-4)Glc): -0.205 | glycan array binding signal (z-score) (Gal6S(b1-4)GlcNAc): -0.815 | glycan array binding signal (z-score) (Glc(a1-4)Glc): -0.173 | glycan array binding signal (z-score) [15]: -0.205 | glycan array binding signal (z-score) [16]: 4.05 | glycan array binding signal (z-score) [17]: 9.15 | glycan array binding signal (z-score) [18]: -0.477 | glycan array binding signal (z-score) (Kdn(a2-3)Gal(b1-3)GlcNAc): 0.075 | glycan array binding signal (z-score) [19]: 0.157 | glycan array binding signal (z-score) [20]: -0.074 | glycan array binding signal (z-score) [21]: 1.28 | glycan array binding signal (z-score) [22]: -0.319 | glycan array binding signal (z-score) [23]: 3.03 | glycan array binding signal (z-score) [24]: -0.34 | glycan array binding signal (z-score) [25]: 0.411 | glycan array binding signal (z-score) [26]: -0.415 | glycan array binding signal (z-score) [27]: 0.019 | glycan array binding signal (z-score) [28]: -0.157 | glycan array binding signal (z-score) [29]: -0.533
